Test results: PubChem BioAssay AID602143 (Vanderbilt Specialized Chemistry Center, 2011)
Values without a mark were called inactive. Active and inactive are the calls of the source. No stated cut-off is given here; in the data, active means remaining activity below about 50%; inactive means the rest.

These compounds were tested against Phospholipase D2 (Homo sapiens) (UniProt O14939) (assay: PLD2 inhibitors in cells, cell-based, HEK293, single concentration (AID 602143;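 further: tested at 200 nM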)). Conditions: HEK293 cellular PLD2 activity, percent of control; stronger effect = lower value.
Phospholipase D2 (Homo sapiens), sequence (O14939 whole entry, looked up): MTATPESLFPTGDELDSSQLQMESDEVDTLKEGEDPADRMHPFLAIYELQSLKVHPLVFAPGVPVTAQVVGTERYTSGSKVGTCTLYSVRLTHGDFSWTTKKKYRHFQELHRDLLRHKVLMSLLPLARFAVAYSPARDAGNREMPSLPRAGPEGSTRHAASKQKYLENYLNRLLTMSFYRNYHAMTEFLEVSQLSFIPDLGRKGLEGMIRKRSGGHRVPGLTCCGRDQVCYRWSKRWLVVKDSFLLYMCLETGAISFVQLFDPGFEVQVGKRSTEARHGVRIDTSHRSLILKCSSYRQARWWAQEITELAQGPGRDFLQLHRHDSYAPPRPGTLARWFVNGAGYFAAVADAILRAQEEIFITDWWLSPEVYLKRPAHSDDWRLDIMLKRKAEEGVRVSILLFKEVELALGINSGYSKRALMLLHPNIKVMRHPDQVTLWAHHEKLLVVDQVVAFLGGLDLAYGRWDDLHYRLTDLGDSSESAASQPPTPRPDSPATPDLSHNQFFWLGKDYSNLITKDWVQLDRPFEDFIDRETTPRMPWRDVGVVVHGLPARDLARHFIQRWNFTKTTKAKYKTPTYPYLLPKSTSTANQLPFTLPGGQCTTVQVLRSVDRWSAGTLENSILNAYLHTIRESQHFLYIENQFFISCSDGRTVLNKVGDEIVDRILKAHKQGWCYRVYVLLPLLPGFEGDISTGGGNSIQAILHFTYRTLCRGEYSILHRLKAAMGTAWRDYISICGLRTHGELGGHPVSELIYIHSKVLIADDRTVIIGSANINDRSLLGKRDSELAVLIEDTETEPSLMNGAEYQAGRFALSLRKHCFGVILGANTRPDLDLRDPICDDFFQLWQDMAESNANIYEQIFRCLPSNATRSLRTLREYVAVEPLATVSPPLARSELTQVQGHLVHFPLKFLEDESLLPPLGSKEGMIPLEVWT
Phospholipase D2 (Homo sapiens), sequence (O14939 whole entry, looked up): as above
With `C[C@@H](CN1CCC(n2nnc3cc(C(F)(F)F)ccc32)CC1)NC(=O)c1ccc2ccccc2c1` the remaining activity was 107%. With `O=C(NCCN1CCC(n2c(=O)[nH]c3ccccc32)CC1)c1cc2ccc3ccccc3c2c2ccccc12` the remaining activity was 109%. `CC(C)[C@@H](CN1CCC(n2c(=O)[nH]c3ccccc32)CC1)NC(=O)c1ccc(F)cc1` showed a remaining activity of 82%. `O=C(NCCN1CCN(c2ccncc2)CC1)c1ccc(F)cc1` was tested, and the remaining activity was 102%. Compound `O=C(c1ccc(Cl)cc1)N(CCN1CCC(n2c(=O)[nH]c3ccccc32)CC1)C(=O)c1ccc(Cl)cc1` has a remaining activity of 94.2%. `O=C(NCCN1CCC2(CC1)CCN(c1ccccc1)C2=O)c1cnc2ccccc2c1` was tested, and the remaining activity was 42.3% (active). Work on `COc1ccc2c(c1)c(CC(=O)NCCN1CCC(n3c(=O)[nH]c4ccccc43)CC1)c(C)n2C(=O)c1ccc(Cl)cc1` yielded a remaining activity of 73.8%. Work on `CCS(=O)(=O)NCCN1CCC(n2c(=O)[nH]c3ccccc32)CC1` yielded a remaining activity of 100%. `O=C(NCCN1CCC(n2c(=O)[nH]c3ccccc32)CC1)c1ccc2ccc3c4c2c1CC=C4CC=C3` was tested, and the remaining activity was 79.2%. Compound `O=c1[nH]c2ccccc2n1C1CCN(CCNS(=O)(=O)c2ccccc2Br)CC1` has a remaining activity of 75.8%. In the case of `Cc1ccc(C(=O)NCCN2CCN(c3ncccn3)CC2)cc1`, the remaining activity is reported as 85.6%. `NC1(CN2CCC(n3c(=O)[nH]c4ccccc43)CC2)CCCC1` (tested in a mixture with another compound) gave a remaining activity of 66.9%. For `C[C@@H](CN1CCC(n2c(=O)[nH]c3cc(Br)ccc32)CC1)NC(=O)c1ccc(F)cc1`, the remaining activity was 80.4%. `O=C(NCCN1CCC(n2nnc3ccccc32)CC1)C1CC1c1ccccc1` (stereo not given) showed a remaining activity of 78.1%. Work on `O=C(CCCN1CCC(O)(c2ccc(Cl)cc2)CC1)c1ccc(F)cc1` yielded a remaining activity of 107%. In the case of `O=C(N[C@@H](Cc1ccccc1)CN1CCC(n2c(=O)[nH]c3ccccc32)CC1)c1cnc2ccccc2c1`, the remaining activity is reported as 60.2%. Compound `COc1ccc(S(=O)(=O)NCCN2CCC(n3c(=O)[nH]c4ccccc43)CC2)cc1OC` has a remaining activity of 77.1%. For `C[C@@H](CN1CCC(n2c(=O)[nH]c3ccccc32)CC1)NC(=O)c1ccc[nH]1`, the remaining activity was 39.9% (active). Work on `O=C(NCCN1CCC(n2c(=O)[nH]c3ccccc32)CC1)C1CCCCCCCCCC1` yielded a remaining activity of 81.3%. `C[C@H](CN1CCC(n2nnc3ccccc32)CC1)NC(=O)c1cnc2ccccc2c1` was tested, and the remaining activity was 68.5%. `O=C(NCCN1CCC(n2c(=O)[nH]c3ccccc32)CC1)C1(c2ccccc2)CCC1` gave a remaining activity of 86.3%. For `C[C@@H](CN1CCC(n2c(=O)[nH]c3ccc(F)cc32)CC1)NC(=O)c1ccc(F)c(F)c1`, the remaining activity was 52.6%. In the case of `C[C@@H](CN1CCC(n2c(=O)[nH]c3ccccc32)CC1)NC(=O)c1cc2cc(F)ccc2[nH]1`, the remaining activity is reported as 0.758% (active). With `O=C(Cc1ccc2ccccc2c1)NCCN1CCC(n2c(=O)[nH]c3ccccc32)CC1` the remaining activity was 112%. In the case of `C[C@@H](CN1CCC2(CC1)CCN(C)C2=O)NC(=O)c1ccc2ccccc2c1`, the remaining activity is reported as 135%. With `C[C@@H](CN1CCC2(C=Cc3ccccc32)CC1)NC(=O)[C@H]1C[C@@H]1c1ccccc1` the remaining activity was 87.1%. Compound `Cn1c(=O)n(C2CCN(CCNC(=O)[C@H]3C[C@@H]3c3ccccc3)CC2)c2ccccc21` has a remaining activity of 78.4%. For `C[C@H](CN1CCC2(CC1)CNCc1ccccc12)NC(=O)c1ccc2ccccc2c1`, the remaining activity was 110%. For `Cc1ccc(C(=O)N[C@@H](C)CN2CCC(n3c(=O)[nH]c4ccc(F)cc43)CC2)cc1`, the remaining activity was 64%. With `C[C@@H](CN1CC=C(n2c(=O)[nH]c3ccccc32)CC1)NC(=O)[C@H]1C[C@@H]1c1ccccc1` the remaining activity was 74.4%. In the case of `O=C(NCCN1CCC(n2nnc3ccccc32)CC1)c1ccc2ccccc2c1`, the remaining activity is reported as 0.808% (active). Compound `CCNC(=S)NCCN1CCC(n2c(=O)[nH]c3ccccc32)CC1` has a remaining activity of 78.2%. In the case of `CN(C)c1cccc2c(S(=O)(=O)NCCN3CCC(n4c(=O)[nH]c5ccccc54)CC3)cccc12`, the remaining activity is reported as 112%. `O=C1c2ccccc2C(=O)N1CCN1CCC(n2c(=O)[nH]c3ccccc32)CC1` showed a remaining activity of 87.7%. For `COc1cccc(N2CCN(CCNC(=O)c3ccc(Cl)cc3)CC2)c1`, the remaining activity was 109%.
